From PubChem
Only a sample is shown.
aSyn UTR act: Activators via SNCA 5'UTR binding, MLPCN. alpha-synuclein 5'UTR reporter, activators screen. activity score, % (tested at 7.5 µM), hits read low. actives 7.1% (n = 300,000). AID 1814; in the data active means activity score below about -60%
Hits are given with their value; . = inactive.

SMILES	aSyn UTR act
COC(=O)c1cccc(NC(=O)/C=C/c2ccc3c(c2)OCO3)c1	.
COc1cc(C(C#N)N2N=C(c3ccccc3)CC2c2ccccc2)ccc1O (stereo not given)	-142.0
O=C(c1ccc([N+](=O)[O-])o1)N1CCc2ccccc21	-190
Cc1nc2ccc(S(=O)(=O)Nc3cc(-c4nc5cccnc5s4)ccc3C)cc2s1	-85
c1ccc(C2CCC3(CC2)Oc2ccccc2C2CC(c4cccnc4)=NN23)cc1 (stereo not given)	-85.6
Cc1oc(-c2ccc3c(c2)OCCO3)cc1C(=O)O	-135.1
O=[N+]([O-])c1ccc2nc(/C=C/c3ccc(Cl)cc3)[nH]c2c1	-151
Cc1cnc(C(=O)Nc2ccc(OC(F)(F)F)cc2)cn1	-239
O=[N+]([O-])c1cccc(CSc2nc3ccccc3[nH]2)c1	-69.7
CC1=NN(c2ccc(C(=O)O)cc2)C(=O)/C1=C/c1ccc(-c2ccccc2F)o1	-88.1
O=C(CNC(=O)c1cccs1)N/N=C/c1ccco1	-125
Cc1ccc(C(=O)O/N=C(\N)c2cccnc2)cc1[N+](=O)[O-]	-125
CC(=O)C1C(=O)c2c(cccc2[N+](=O)[O-])C1=Nc1ccccc1C (stereo not given)	-73.1
O=C(Nc1cccc(C(F)(F)F)c1)c1scc2c1OCCO2	-73.4
O=C(CN1C(=O)S/C(=C\C=C\c2ccccc2)C1=O)NC1CCS(=O)(=O)C1 (stereo not given)	-169
COc1cc(C2Nc3cc(Cl)c(S(N)(=O)=O)cc3S(=O)(=O)N2)ccc1OCc1ccccc1 (stereo not given)	-147
Nc1ccc(SCc2nc3cccc4c3n2CCC4)cc1	-99
COc1ccc(OC)c2nc(-c3ccc4c(c3)OCO4)ccc12	-89.5
O=C(NCCc1ccccc1)c1ccc(Cl)nc1	-169
O=[N+]([O-])c1cccc(/C=C/c2nc3ccc([N+](=O)[O-])cc3[nH]2)c1	-152
Cc1ccccc1NC(=O)c1cc2ccccn2n1	-109
Cc1ccc2nc(NC(=O)CSCC(=O)OCC(=O)c3ccc(Br)cc3)sc2c1	.
CC1CN(S(=O)(=O)c2ccc(C(=O)Nc3nnc(-c4ccc5c(c4)CCCC5)o3)cc2)CC(C)O1 (stereo not given)	.
Cc1sc(NC(=O)/C=C/c2ccco2)c(C(=O)O)c1C	-118
COc1c(OC(C)=O)ccc(/C=C/c2ccc3cccc(OCc4ccccc4)c3n2)c1[N+](=O)[O-]	-129
SMILES	aSyn UTR act
Cn1c(=O)n(C)c2cc(S(=O)(=O)Nc3cc(Cl)ccc3O)ccc21	-72
COc1ccc(CNC(=O)c2noc3c2CCCCC3)cc1	-62
CC(C)(C)C1CCc2c(sc(NC(=O)c3ccncc3)c2C(N)=O)C1 (stereo not given)	-131
COCc1nc2ccccc2n1Cc1ccc(Br)cc1	-80
COc1ccc2c(c1)CCc1sc(NC(=O)c3ccco3)nc1-2	-114.0
NC(=O)c1c(NC(=O)c2ccc(F)cc2)sc2c1CCC2	-184
COc1ccccc1NC(=O)c1c[nH]c2ccccc12	-78
Clc1ccc(Nc2nc(-c3ccncc3)cs2)cc1	-85.4
Clc1c(-c2ccccc2)nc2ccccn12	-152
CN(C)S(=O)(=O)Oc1cccc(C(=O)Nc2cccc(Cl)c2)c1	-169
c1ccc2c(Nc3nnc(-c4ccncc4)s3)cccc2c1	-186
Cc1nc(N)sc1-c1csc(Nc2ccccc2)n1	-129.7
O=C(NC1CCCC1)c1noc2c1CCCCC2	-134
COc1ccc2c(c1OC)C(=O)N(c1cccc(C)c1)C2	-114.4
N/C(=N\OC(=O)Cc1ccccc1)c1cccc(Br)c1	-72
CCOc1ccc(N=C/C=C/c2ccccc2)c(O)c1	-67
CC(C)Cc1ccc(/C=C/C(=O)N2CCOCC2)cc1	-161.5
COc1cccc(OCc2nc3ccccc3[nH]2)c1	-137
C=CCSc1n[nH]c(-c2ccccc2)n1	-100
O=C(N/N=C/c1cccs1)c1[nH]ncc1Br	-95
O=C1OC(c2ccc(Br)cc2)=N/C1=C\N1CCCCC1	-95.2
CCn1cnc2cc(NCc3ccccc3Cl)ccc21	-87
CC(C)c1nnc(NC(=O)c2sc3ccccc3c2Cl)s1	-110
CCOC(=O)C1CCN(C(=O)/C=C/c2ccccc2)CC1	-139
O=C(OCC(=O)c1c[nH]c2ccccc12)c1ccc(Br)o1	-130
SMILES	aSyn UTR act
Cc1onc(-c2ccccc2Cl)c1C(=O)Nc1nc2c(s1)CCCC2	-121.3
C/C(=C\C(=O)c1ccccc1)Nc1ccc2c(c1)OCO2	-115
COC(=O)c1sc(NC(=O)c2oc3ccccc3c2C)nc1C	-142
CN1CCN(CCCNC(=O)c2cc3c(=O)n(C)c4ccccc4c3s2)CC1	-74
COc1ccc(OCc2cccc(C(=O)NN)c2)cc1	.
Cc1cccc(NC(=O)c2ccc(-c3ccccc3[N+](=O)[O-])o2)c1	-85
COC(=O)c1ccccc1NC(=O)c1ccc(-c2ccccc2F)o1	-129
COc1ccccc1C(=O)COC(=O)c1ccc(N(C)C)cc1	-218
C/C(=C\C(=S)Nc1ccccc1)Nc1ccc2ccccc2c1	-94
COCc1nc(-c2ccc(-c3ccc(C)cc3)nc2OC)no1	-190
CSc1cccc(NC(=O)/C=C/c2ccccc2)c1	-226.2
CCOC(=O)c1sc(NC(=O)c2ccc(C)o2)nc1C	-287
COc1ccc(C2=CC(c3sccc3C)n3nnnc3N2)cc1 (stereo not given)	-130.2
CC(=O)Nc1ccccc1C(=O)C(=O)Nc1ccc(C)c(C)c1	-181.7
CC(C)c1cc(C(=O)NCCc2ccccc2)no1	-200.7
O=C(Nc1ccccc1)NC1CCCCCCC1	-106
O=C(Nc1nnc(CCc2ccccc2)s1)c1cccs1	-80
Clc1ccc(Nc2nc(C3CC3)cs2)cc1	-189.6
Cc1cc(C(=O)N/N=C\c2cc(C(C)(C)C)ccc2O)n[nH]1	.
COc1ccc2cc(-c3ccn[nH]3)ccc2c1	-124
Cc1cnc(C(=O)Nc2ccc(N3CCOCC3)cc2)cn1	-73
S=C(c1ccc(-c2cccc(Cl)c2)o1)N1CCOCC1	-144
O=C(Nc1ccccc1O)c1ccc(Cl)cc1	-255
CC(=O)NC(c1ccccc1)c1nc2ccccc2[nH]1 (stereo not given)	-64
O=C(Nc1nc2ccccc2[nH]1)c1ccccc1[N+](=O)[O-]	-118
SMILES	aSyn UTR act
Cc1ccc(-c2csc(NC(=O)CSc3nc(C)cs3)n2)cc1	-159.9
O=[N+]([O-])c1cc(-c2nc(-c3ccncc3)no2)ccc1Cl	-79
N#C/C(=C\C=C\c1ccccc1[N+](=O)[O-])C(=O)NCc1ccccc1	-291
COc1cc(-c2nc3ccc(N4CCN(C)CC4)cc3[nH]2)cc(OC)c1OC	-102
COc1cccc(NC(=O)c2csc3c2CCCC3)c1	-134
COc1ccc(Cc2[nH]n3c(=O)cc(C(C)C)nc3c2-c2ccccc2)cc1	.
Oc1c(Br)cc(Br)cc1C=Nc1ccc2c(c1)OCO2	-65.9
O=C(Nc1ccc(N2CCCC2)cc1)c1cccc(Cl)c1Cl	-99.6
O=[N+]([O-])c1ccc2c(c1)nc1n2CCN(C2CCCCC2)C1	-127
O=C(/C=C/N1CCOCC1)c1cc2ccccc2o1	-82
Cc1cc(CNC(=O)c2cccc(OC3CCN(S(=O)(=O)N(C)C)CC3)c2)on1	-139
CS(=O)(=O)c1ccccc1-c1nc(-c2ccc(C(F)(F)F)cc2)no1	-62.1
CCCS(=O)(=O)c1nc(S(=O)(=O)c2ccc(C)cc2)c(N2CCN(CCO)CC2)s1	-97.8
CCN(CC)S(=O)(=O)c1cc(C(=O)Nc2ccc(Cl)cn2)ccc1C	-118
O=c1oc2ccccc2cc1-c1nnc(NCc2ccco2)s1	-131.4
N#C/C(=C/C=C/c1ccccc1)C(=O)Nc1ccccc1	-109
COc1ccc(-c2cnnc(N/N=C/c3ccc(O)c(O)c3)n2)cc1	-90
O=C(Nc1cccc([N+](=O)[O-])c1)Nc1ccc2c(c1)CCC2	-105
CCCS(=O)(=O)c1nc(S(=O)(=O)c2ccc(C)cc2)c(N2CCOCC2)s1	-61.8
Cc1cccc(Nc2nnc(SCC(=O)Nc3ccccc3[N+](=O)[O-])s2)c1C	-90
